Bioassay records: PubChem BioAssay, National Center for Advancing Translational Sciences (NCATS)
SARS PLpro yeast = qHTS of Yeast-based Assay for SARS-CoV PLP | S. cerevisiae expressing SARS-CoV PLpro, growth rescue | Potency, µM (highest dose often 32.9 µM), usual class: activators | 330,000 tested, 0.19% active; calls by dose curve; also: nearly all actives have a fitted effect of over 55% in size
NS1 function inh = qHTS Assay for Inhibitors of Influenza NS1 Protein Function | Potency, µM (titrated, usually from 46.1 µM) | 270,000 tested, 0.4% active; calls by dose curve; also: actives are rising curves; nearly all actives have a fitted effect of over 50% in size
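In this qHTS, NS1 from influenza A is expressed in budding yeast, where it slows growth. Cells are switched from glucose to 2% galactose medium (pH 6.0, -URA), treated with compound, and growth recovery is read at OD600.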
CHX counter = Cycloheximide Counterscreen for Small Molecule Inhibitors of Shiga Toxin; AID 2314, 2010; cell reporter, cycloheximide protein synthesis inhibition counterscreen; max response, %; 300,000 tested, 12% active; in the data active = max response mostly above about 13%, no sharp cut-off; inactive = mostly below about 14%; also: read at 38.3 µM for the half of the compounds with a filed dose
Shiga toxin inh = A qHTS for Small Molecule Inhibitors of Shiga Toxin | Vero cells, Shiga toxin protein synthesis inhibition reporter | inhibition, % at 38.7 µM | 290,000 tested, 9.2% active; in the data active = inhibition mostly above about 28%, no sharp cut-off; inactive = mostly below about 43%
Pf growth 48h = Primary qHTS for delayed death inhibitors of the malarial parasite plastid, 48 hour incubation | AID 504832, 2011 | Potency, µM (series often up to 28.7 µM), actives largely listed as inhibitors | P. falciparum luciferase growth in erythrocytes, 48 h | 310,000 tested, 5.9% active
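Erythrocytes infected with P. falciparum carrying an integrated firefly luciferase reporter (2% hematocrit, 0.1% parasitemia final) were exposed to compounds in RPMI 1640 with 0.5% Albumax at 37 C, 5% CO2. Growth inhibition was scored as reduced luminescence.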
Pf growth 96h = Primary qHTS for delayed death inhibitors of the malarial parasite plastid, 96 hour incubation | P. falciparum luciferase reporter growth, 96 h | Potency, µM (doses to about 28.7 µM), usual class: inhibitors | 320,000 tested, 6.9% active
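P. falciparum expressing integrated firefly luciferase grown in erythrocytes (2% hematocrit, 0.05% parasitemia final) with compounds for 96 hours at 37 C, 5% CO2. Growth inhibition read as loss of luminescence after adding luciferase detection reagent.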
Large screens that a line does not name were inactive. Hits are enriched below; roughly 21% of the tested compounds scored in any of these assays. Unless noted, calls follow the shape of the dose curve; as a rule, active = well fitted inhibition curve with a large enough effect; inconclusive = small, poorly fitted or top-dose-only effect, or another doubt; inactive = no such curve, though single readings can be large or run the other way.

CC1CCCCN1C(=O)CSc1nnc2c(n1)[nH]c1ccc(F)cc12 (centres undefined)	Pf growth 48h inconclusive
Cc1snc(SCC(=O)c2ccc([N+](=O)[O-])cc2)c1C#N	CHX counter 30, Shiga toxin inh 64, Pf growth 48h inconclusive (no result: NS1 function inh)
Cc1ccnc(NS(=O)(=O)c2ccc(NC(=O)c3ccc4c(c3)OCCO4)cc2)n1	none
O=C(CCC1CCCCC1)NCCN1C2=NC[C@H](Cc3ccccc3)N2C[C@H]1Cc1ccc(O)cc1	Pf growth 48h inconclusive, Pf growth 96h 4.65µM
CCS(=O)(=O)C1=NN2C(=N)/C(=C\c3ccc(OS(=O)(=O)c4ccccc4)c(OC)c3)C(=O)N=C2S1	Pf growth 48h inconclusive, Pf growth 96h 9.3µM
CCCCCOc1ccc(C(=O)NC(CCC)C(=O)O)cc1 (centres undefined)	none
Cc1ccc(C(C)C)c(OCC(=O)Nc2sc3c(c2C#N)CC(C)(C)NC3(C)C)c1	Pf growth 48h inconclusive, Pf growth 96h inconclusive
CC(C)Cn1c(SCc2nc3ccccc3c(=O)[nH]2)nc2ccccc2c1=O	Pf growth 48h 7.38µM
CCc1ccc([C@@H]2CC=C(C(=O)O)CN2S(=O)(=O)c2ccc(C)cc2)cc1	none (no result: NS1 function inh, CHX counter, Shiga toxin inh)
O=C(CCc1ccccc1)Nc1nccs1	CHX counter 20.3 (no result: Shiga toxin inh)
CCS(=O)(=O)C1=NN2C(=N)/C(=C\c3ccc(OS(=O)(=O)c4ccccc4)cc3)C(=O)N=C2S1	CHX counter 33, Pf growth 96h inconclusive
COc1ccc(C(C(=O)NC2CCCCC2)N(C(=O)CCCC(=O)Nc2ccccn2)c2ccc3c(c2)OCCO3)cc1 (centres undefined)	NS1 function inh inconclusive, Pf growth 48h inconclusive, Pf growth 96h 9.3µM
CN(C(=O)c1ccc(OC2CCN(CCc3ccccc3)CC2)cc1)C1CCOC1 (centres undefined)	Pf growth 96h inconclusive
C/C(=N\Nc1nc2ccccc2[nH]1)c1ccc(Cl)s1	CHX counter 23.0, Shiga toxin inh 53.8, Pf growth 48h 0.928µM, Pf growth 96h inconclusive
CC(=O)NC1=NN(C(C)=O)C(c2ccco2)S1 (centres undefined)	none
Cn1cccc1/C=C1\CCC/C(=C\c2cccn2C)C1=O	CHX counter 52.0, Shiga toxin inh 109.1 (no result: Pf growth 48h)
Cc1nc([N+](=O)[O-])cn1CC(=O)Nc1ccc([N+](=O)[O-])cc1	Pf growth 96h inconclusive
COC(=O)c1ccccc1NC(=O)c1ccc(F)cc1F	none (no result: SARS PLpro yeast, NS1 function inh, Pf growth 48h, Pf growth 96h)
CCCN(S(=O)(=O)c1ccc(OCC)cc1)S(=O)(=O)c1cccs1	CHX counter 28, Shiga toxin inh 37, Pf growth 48h 10µM, Pf growth 96h inconclusive
c1ccc(C(c2ccccc2)c2ccn[nH]2)cc1	CHX counter 19, Shiga toxin inh 61
CCOC(=O)N1CCN(CC(O)COc2ccccc2C(C)(C)C)CC1 (centres undefined)	none
N/C(Cc1cccc2ccccc12)=N\OC(=O)Cc1cccs1	CHX counter 49, Shiga toxin inh 62, Pf growth 48h inconclusive
CC(OC(=O)c1ccco1)C(=O)Nc1ncc(Cl)cc1Cl (centres undefined)	none (no result: NS1 function inh, CHX counter, Shiga toxin inh)
Cc1ccc(NCc2nc3ccccc3n2CCOc2ccccc2)cc1	CHX counter 76, Shiga toxin inh 121, Pf growth 96h inconclusive
Cn1c(=O)c2c(ncn2CCSS(=O)(=O)O)n(C)c1=O	none (no result: SARS PLpro yeast, CHX counter, Shiga toxin inh, Pf growth 48h, Pf growth 96h)
CCCn1ncc2c(Nc3ccc(C)c(C)c3)ncnc21	CHX counter 46.9, Shiga toxin inh 109.5
CSc1ccc(NC(=O)N2CC=C(n3c(=O)[nH]c4ccccc43)CC2)cc1	Pf growth 48h inconclusive, Pf growth 96h inconclusive
COC(=O)CSc1nc2cc(OC)ccc2cc1C#N	CHX counter 53, Shiga toxin inh 68 (no result: Pf growth 96h)
Cc1ccc(-c2nnn(CC(=O)N(CC(=O)NC3CCCCC3)c3ccccc3F)n2)o1	Pf growth 48h inconclusive
COc1ccc(OC)c(NC(=O)CCc2nnc3ccc(N4CCC(C)CC4)nn23)c1	Pf growth 48h inconclusive
O=C(CN(C(=O)CCC(=O)Nc1nccs1)c1ccccc1F)NCc1ccc(F)cc1	Pf growth 96h inconclusive
CCCCC1NC(=S)N(C2CCCCC2)C1=O (centres undefined)	none
CC1=C(C(=O)OCCNC(=O)c2cccnc2)C(c2cccc([N+](=O)[O-])c2)C(C(=O)OCCN(C)C)=C(C)N1 (centres undefined)	Pf growth 96h inconclusive
C[C@H]1O[C@@H](n2cnc3c(N)ncnc32)C[C@@H]1OP(=O)(O)OP(=O)(O)OP(=O)(O)O	none (no result: SARS PLpro yeast, NS1 function inh, Pf growth 48h, Pf growth 96h)
CC(=O)COc1ccc2cc(-c3ccccc3)c(=O)oc2c1	CHX counter 42, Shiga toxin inh 73
COc1ccc(/C=C(\C#N)c2nc(-c3cc4c(ccc5ccccc54)oc3=O)cs2)cc1O	none (no result: SARS PLpro yeast, NS1 function inh, Pf growth 48h, Pf growth 96h)
CC1(C)Cc2cccc(OCC(=O)N3CCN(c4cccc(C(F)(F)F)c4)CC3)c2O1	Pf growth 48h inconclusive, Pf growth 96h inconclusive (no result: NS1 function inh, CHX counter, Shiga toxin inh)
NC(=O)C1CCN(c2oc(-c3ccc(F)cc3)nc2S(=O)(=O)c2ccccc2)CC1	Pf growth 48h 10µM, Pf growth 96h inconclusive (no result: NS1 function inh, CHX counter, Shiga toxin inh)
Cc1nnc2sc(SCc3ccc(Cl)cc3)nn2c1=O	Pf growth 48h inconclusive, Pf growth 96h 1µM
C/C(CC(=O)Nc1ccc([N+](=O)[O-])cc1)=N\NC(=O)c1ccccc1O	CHX counter 24.1 (no result: Shiga toxin inh)
O=C(Nc1cccc(O)c1)c1noc2c1CCCCC2	none (no result: Pf growth 96h)
O=C(O)c1ccc(CSc2nnc(COc3ccc(Cl)cc3Cl)o2)cc1	Pf growth 96h 2.6µM (no result: Pf growth 48h)
CCOC(=O)NC(Nc1sc2c(c1C(=O)OC)CCN(C)C2)(C(F)(F)F)C(F)(F)F	Pf growth 48h inconclusive, Pf growth 96h 6.6µM
Cc1ccc(CNC(=O)COc2cccc3c2OC(C)(C)C3)cc1	none (no result: NS1 function inh, CHX counter, Shiga toxin inh)
CCOC(=O)N1CCN(S(=O)(=O)Cc2ccccc2)CC1	none
Fc1ccc(-c2nnn(Cc3nc4ccccc4s3)n2)cc1	CHX counter 12 (no result: Pf growth 96h)
COc1ccc(C(=O)c2ccc(CC#N)s2)cc1	CHX counter 24, Shiga toxin inh 68
Cc1ccc(/C=C2\SC(=S)N(CCC(=O)NNC(=O)c3ccncc3)C2=O)cc1	none
COC(=O)c1ccc(/C=C2\SC(=S)N(CCCC(=O)NCCCN3CCOCC3)C2=O)cc1	Pf growth 48h inconclusive
Cc1cc2cc3c(cc2nc1SCC(=O)N1CCN(C(=O)c2ccco2)CC1)OCO3	Pf growth 48h 13µM, Pf growth 96h inconclusive
N/C(=N\OS(=O)(=O)c1ccc(Cl)cc1)c1cccnc1	Pf growth 96h inconclusive
COC(=O)C1C/C(=N\NS(=O)(=O)c2ccc(C)cc2)c2ccsc2C1 (centres undefined)	none
COc1ccc(Cl)cc1NS(=O)(=O)c1cccc(C(=O)NCC2(N(C)C)CCCCC2)c1	Pf growth 48h inconclusive, Pf growth 96h 15µM
Cc1nnc(-c2ccc(Oc3ccc(Br)cc3)c([N+](=O)[O-])c2)o1	none
